This passage reports outcome results from PubChem BioAssay (Tox21).

Each structure is given as a SMILES string. Calls of active or inactive are those of the source. Calls come from the whole dose curve; as a rule, active = well fitted inhibition curve with a large enough effect in the repeat runs (not every such curve was filed as active); inconclusive = weak or mixed curves; inactive = flat fitted curve, though single readings scatter.

Sequence of Thyrotropin-releasing hormone receptor (Homo sapiens) (P34981 whole entry, looked up): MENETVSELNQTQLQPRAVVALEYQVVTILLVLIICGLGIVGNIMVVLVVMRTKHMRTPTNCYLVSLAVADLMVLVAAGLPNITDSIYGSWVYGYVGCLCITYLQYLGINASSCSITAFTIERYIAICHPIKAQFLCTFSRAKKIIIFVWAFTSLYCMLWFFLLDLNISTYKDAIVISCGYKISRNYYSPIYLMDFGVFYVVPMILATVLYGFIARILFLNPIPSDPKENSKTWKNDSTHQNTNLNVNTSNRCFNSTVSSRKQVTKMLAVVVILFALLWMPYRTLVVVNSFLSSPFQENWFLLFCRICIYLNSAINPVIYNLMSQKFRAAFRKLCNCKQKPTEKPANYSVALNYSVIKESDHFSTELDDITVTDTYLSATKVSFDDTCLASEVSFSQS

The target in this experiment is Thyrotropin-releasing hormone receptor (Homo sapiens) (UniProt P34981). As to the kind of experiment: qHTS assay to identify small molecule antagonists of the thyrotropin-releasing hormone receptor (TRHR) signaling pathway (AID 1346877). The following applies: TRHR-HEK293, TRH-induced calcium fluorescence, antagonist mode; series mostly up to 51.3 µM. The text has this:
National Center for Advancing Translational Sciences [NCATS]
NIH Chemical Genomics Center [NCGC]
U.S. Environmental Protection Agency [EPA]
National Institutes of Environmental Health Sciences [NIEHS]
National Toxicology Program [NTP]
U.S. Food and Drug Administration [FDA]
Thyrotropin-releasing hormone (TRH) receptor (TRHR) is a G-protein-coupled receptor which binds the tripeptide thyrotropin releasing hormone. TRHR is found in the brain and, when bound by TRH, acts (through phospholipase C) to increase intracellular inositol trisphosphate. It plays a crucial role in the anterior pituitary where it controls the synthesis and secretion of thyroid stimulating hormone and prolactin. The TRHR-Hek293 assay is a cell-based assay, and it has the potential to screen G protein-coupled receptors. A compound/drug can either activate (agonist) or suppress (antagonist) GPCRs that can be monitored by levels of intracellular calcium. In this assay, the Tox21 10K compound library was screened to identify potential TRHR antagonists.
Tox21 Assay Protocol Summary:
The TRHR-Hek293 cells were dispensed at 1500cells/4uL/well in 1536-well black-clear bottom plates using a Multidrop dispenser. After the assay plates were incubated at a 37 C/5% CO2 incubator for 18 hours, 4 uL of Dye-Loading Solution was added to each well. The plates were incubated at 37 C for 2 hours. For agonist mode, 23 nL of compounds dissolved in DMSO, positive controls or DMSO only was transferred to the assay plate by a pin tool. The fluorescence intensity in the plates was measured using FDSS 7000EX kinetic plate reader for 3 min at 1 sec intervals. For antagonist mode, 23 nL of compounds dissolved in DMSO, positive controls or DMSO only was transferred to the assay plate by a pin tool. After 5 min incubation at room temperature, 1 uL of TRH was added on the top of the cell/compound mixtures to achieve a final agonist concentration of 1 nM. The fluorescence intensity in the plates was measured using FDSS 7000EX kinetic plate reader for 3 min at 1 sec intervals. Each test compound was measured at 15 concentrations and in triplicates.
(qHTS replaces the single test concentration by a dilution series.)
With `CCCO[Si](OCCC)(OCCC)OCCC`, the outcome was inactive.

Regarding `CCCCS(=O)(=O)N[C@@H](Cc1ccc(OCCCCC2CCNCC2)cc1)C(=O)O`, the outcome was inactive. In the case of `Cc1c(N)c(=O)n(-c2ccccc2)n1C`, the result was inactive. As for `CCC(=O)OCc1ccccc1`, the outcome was inactive.

With `CC(C)(C)c1ccc(-c2ccc(C(C)(C)C)cc2)cc1`, the outcome was inactive. Regarding `CC1OC1C1CCC2(C)OC2C1` (stereo not given), the outcome was inactive.

For `CC(=O)N1C[C@H](O)C[C@H]1C(=O)O`, the outcome was inactive.

On to `CCOC(=O)COC(=O)c1ccccc1C(=O)OCC`, for which the result was inactive.

Take `CNCCO`: the outcome was inactive. As for `CCCCN(CCC(=O)OCC)C(C)=O`, the outcome was inactive.

Turning to `C[N+]1(C)[C@@H]2CC(OC(=O)[C@H](CO)c3ccccc3)C[C@H]1[C@@H]1O[C@@H]12` (stereo not given in full), the outcome was inactive.

Consider `NCCCC(N)(C(=O)O)C(F)F` (stereo not given), for which the result was inactive.

For `NC(=O)NC1N=C([O][Al])NC1=O` (stereo not given), the outcome was inactive.

Take `C=C[Si](OC(C)=O)(OC(C)=O)OC(C)=O`: the result was inactive. As for `O=C(O)CNC(=O)c1ccccc1`, the outcome was inactive.

On to `CCOC(=O)c1cnc2c(cnn2CC)c1NN=C(C)C`, for which the result was inactive. With `O=C1NC(=O)C2CC=CCC12` (stereo not given), the outcome was inactive. Regarding `CCNS(=O)(=O)c1ccc(C)cc1`, the result was inactive. For `CC[C@H]1OC(=O)[C@H](C)[C@@H](O[C@H]2C[C@@](C)(OC)[C@@H](O)[C@H](C)O2)[C@H](C)[C@@H](O[C@@H]2O[C@H](C)C[C@H](N(C)C)[C@H]2O)[C@](C)(OC)C[C@@H](C)C(=O)[C@H](C)[C@@H](O)[C@]1(C)O`, the result was inactive. As to `O=S(=O)(O)c1cccc2c(S(=O)(=O)O)cccc12`, the outcome was inactive. Regarding `O=C(O)CNC(=O)c1ccc(CO)o1`, the result was inactive.

Consider `CCC(C(=O)NC(=O)NC(C)=O)c1ccccc1` (stereo not given), for which the outcome was inactive.

On to `CCCCOCCOC(=O)COc1cc(Cl)c(Cl)cc1Cl`, for which the outcome was inactive.

As to `CCOc1c(N2CCOCC2)cnn(C)c1=O`, the outcome was inactive. Consider `COc1cc(C(=O)NCc2ccc(OCCN(C)C)cc2)cc(OC)c1OC`, for which the outcome was inactive. For `Cc1ncc([C@@H](CCCCCCc2ccc3c(n2)NCCC3)CC(=O)O)cn1` the value was “inactive”; for `O=C(O)Cc1csc(-c2ccc(Cl)cc2)n1`, “inactive”. With `Cc1onc(-c2c(Cl)cccc2Cl)c1C(=O)Cl`, the outcome was inactive. For `CO[C@@]1(NC(=O)C(C(=O)O)c2ccc(O)cc2)C(=O)N2C(C(=O)O)=C(CSc3nnnn3C)CO[C@@H]21` (stereo not given in full), the result was inactive.

As for `COc1cc(-c2ccc(=O)[nH]n2)ccc1OC(F)F`, the result was inactive.

Turning to `O=C(O)c1cc(C(=O)O)cc(C(=O)O)c1`, the outcome was inactive. Consider `Nc1ccncc1N`, for which the result was inactive. Consider `CN1CC(=O)N/C1=N/C(=O)Nc1cccc(Cl)c1`, for which the result was inactive. For `O=S(=O)(O)c1cccc2ccccc12`, the result was inactive. Under `CC[N+](C)(CC)CCOC(=O)C1c2ccccc2Oc2ccccc21` stands “inactive”; under `O=[N+]([O-])c1cncn1CCN1CCOCC1`, “inactive”. Turning to `c1ccc(Cc2ccccc2)cc1`, the result was inactive. Take `CCCc1ncc(C[n+]2ccccc2C)c(N)n1`: the outcome was inactive.

Regarding `CO/N=C(\C(=O)N[C@@H]1C(=O)N2C(C(=O)O)=C(CSc3nc(=O)c(O)nn3C)CS[C@H]12)c1csc(N)n1`, the result was inactive. Regarding `CCCCCC(=O)OCCc1ccccc1`, the result was inactive.
